Test results as given in PubChem BioAssay (NCATS).
Records with an inconclusive call do not appear. Active and inactive are the calls of the source. The call rests on the fitted dose curve; in most records, active means well fitted curve in the direction sought with a large enough effect; inconclusive means small, poorly fitted or top-dose-only effect, or another doubt; inactive means no such curve, though single readings can be large; an effect the other way counts as inactive or inconclusive.

Key:
[1] = system: CRL-7250; test: Cytotoxic Profiling of Annotated Libraries Using Quantitative High-Throughput Screening (AID 1296008); details: Five cell lines viability, CellTiter-Glo ATP luminescence, 48-72 h; max response: hits give low values; further: nearly all actives have a fitted effect of over 60% in size; further: potency means the concentration at half of the fitted maximal effect; on max response: on the % scale 0 is the no-effect control and ±100 the full control effect
Outline: (§1)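 Cytotoxicity was measured as CellTiter-Glo ATP luminescence, read after 10 min at room temperature. Compound treatment of the cells lasted 48 or 72 hr at 37 degrees Celsius in a qHTS format.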

[2] = system: HEK293; test: as above; details: Five cell lines viability, CellTiter-Glo ATP luminescence, 48-72 h; max response: hits give low values
Outline: as §1

[3] = system: HaCat; test: as above; details: Five cell lines viability, CellTiter-Glo ATP luminescence, 48-72 h; max response: hits give low values
Outline: as §1

[4] = system: NIH3T3; test: as above; details: Five cell lines viability, CellTiter-Glo ATP luminescence, 48-72 h; max response: hits give low values
Outline: as §1

[5] = system: MCC-13; test: qHTS assay to identify novel small-molecules to repurpose for Merkel cell carcinoma treatment (AID 1296009); details: MCC and control cell lines, CellTiter-Glo viability, 72 h; series mostly up to 46 µM; further: nearly all actives have a fitted effect of over 60% in size
Outline: (§2)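 Cell viability measured by CellTiter-Glo following 72 hr compound treatment at 37 degree celsius, with NPC and MIPE libraries tested in 8- and 11-point concentration series.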

[6] = system: MCC-26; test: as above; details: MCC and control cell lines, CellTiter-Glo viability, 72 h; series mostly up to 46 µM
Outline: as §2

[7] = system: MKL-1; test: as above; details: MCC and control cell lines, CellTiter-Glo viability, 72 h; series mostly up to 46 µM
Outline: as §2

[8] = system: MKL-2; test: as above; details: MCC and control cell lines, CellTiter-Glo viability, 72 h; series mostly up to 46 µM
Outline: as §2

[9] = system: UISO; test: as above; details: MCC and control cell lines, CellTiter-Glo viability, 72 h; series mostly up to 46 µM
Outline: as §2

[10] = system: WaGa; test: as above; details: MCC and control cell lines, CellTiter-Glo viability, 72 h; series mostly up to 46 µM
Outline: as §2

[11] = system: C33A; test: Primary qHTS to identify gynecologic anti-cancer compounds using libraries of approved drugs and bioactive compounds (AID 1345084); details: Gynecologic cancer cell panel viability, ATPlite luminescence, 48 h; series mostly up to 57.5 µM; further: on the % scale 0 is the no-effect control and ±100 the full control effect; nearly all actives have a fitted effect of over 55% in size
Outline: (§3)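 Five-point cytotoxicity, 48 h drug exposure at 37 C, 5% CO2, on cells seeded 16 h beforehand. ATP content read by ATPlite luminescence.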

[12] = system: CAOV3; test: as above; details: Gynecologic cancer cell panel viability, ATPlite luminescence, 48 h; series mostly up to 57.5 µM
Outline: as §3

[13] = system: CASKI; test: as above; details: Gynecologic cancer cell panel viability, ATPlite luminescence, 48 h; series mostly up to 57.5 µM
Outline: as §3

[14] = system: Es-2; test: as above; details: Gynecologic cancer cell panel viability, ATPlite luminescence, 48 h; series mostly up to 57.5 µM
Outline: as §3

[15] = system: HeLa; test: as above; details: Gynecologic cancer cell panel viability, ATPlite luminescence, 48 h; series mostly up to 57.5 µM
Outline: as §3

[16] = system: W2; test: qHTS profiling for inhibitors of Plasmodium falciparum proliferation (AID 504749); further: nearly all actives have a fitted effect of over 60% in size; further: potency means the concentration at half of the fitted maximal effect; details: P. falciparum in erythrocytes, SYBR Green DNA, 72 h; series mostly up to 28.7 µM
Outline: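 In a 72 h erythrocytic culture (37 C, humidified, 5% CO2) at 2.5% hematocrit and 0.3% starting parasitemia, compounds were tested; SYBR Green I in detergent lysis buffer stained parasite DNA overnight.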

[17] = system: KB-3-1; test: Cytotoxic Profiling of Annotated Libraries Using Quantitative High-Throughput Screening (AID 1296008); details: Five cell lines viability, CellTiter-Glo ATP luminescence, 48-72 h; max response: hits give low values; further: nearly all actives have a fitted effect of over 60% in size; further: potency means the concentration at half of the fitted maximal effect; on max response: on the % scale 0 is the no-effect control and ±100 the full control effect
Outline: as §1

[18] = system: NIH3T3; test: qHTS assay to identify novel small-molecules to repurpose for Merkel cell carcinoma treatment (AID 1296009); details: MCC and control cell lines, CellTiter-Glo viability, 72 h; at 44.8 µM (top of the series); further: nearly all actives have a fitted effect of over 60% in size
Outline: as §2

[19] = system: HACAT; test: as above; details: MCC and control cell lines, CellTiter-Glo viability, 72 h; at 44.8 µM (top of the series) unless noted
Outline: as §2

[20] = system: HEK293T; test: as above; details: MCC and control cell lines, CellTiter-Glo viability, 72 h; at 44.8 µM (top of the series) unless noted
Outline: as §2

CCN1CCN(C(=O)N[C@@H](C(=O)N[C@@H]2C(=O)N3C(C(=O)O)=C(CSc4nnnn4C)CS[C@H]23)c2ccc(O)cc2)C(=O)C1=O
inactive: max response [1] 3.23% | max response [2] -4.75% | max response [3] -2.57% | max response [4] -3.36% | Potency [5] | Potency [6] | Potency [7] | Potency [8] | Potency [9] | Potency [10] | Potency [11] | Potency [12] | Potency [13] | Potency [14] | Potency [15]

CCOc1ccccc1C(N)=O
inactive: Potency [16] | outcome [1] | max response [2] -2.36% | max response [3] 1.44% | max response [17] -15.7% | outcome [4] | Potency [5] | outcome [18] | Potency [11] | Potency [12] | Potency [13] | Potency [14] | Potency [15]

CC(=O)NC(=O)c1ccccc1O
inactive: Potency [16] | max response [1] -3.82% | max response [2] -1.84% | max response [3] -6.77% | max response [4] 0.511% | Potency [5] | Potency [6] | Potency [7] | Potency [8] | Potency [9] | Potency [10] | Potency [11] | Potency [12] | Potency [13] | Potency [14] | Potency [15]

CC(=O)O[C@]1(C(C)=O)CC[C@H]2[C@@H]3C=C(Cl)C4=CC(=O)CC[C@]4(C)[C@H]3CC[C@@]21C
active: Potency [16] 10.7 µM | Potency [2] 18.8 µM
inactive: max response [1] -6.12% | outcome [3] | max response [17] 2.1% | outcome [19] | Potency [5] | Potency [6] | Potency [7] | Potency [9] | Potency [10] | Potency [11] | Potency [12] | Potency [13] | Potency [14] | Potency [15]

NS(=O)(=O)c1ccc(Cl)c(S(N)(=O)=O)c1
inactive: Potency [16] | max response [1] -4.09% | outcome [2] | max response [3] -3.23% | max response [4] -4.55% | outcome [20] | Potency [5] | Potency [6] | Potency [7] | Potency [8] | Potency [9] | Potency [10] | Potency [11] | Potency [13] | Potency [14] | Potency [15]

COc1cc([C@H]2Oc3cc([C@H]4Oc5cc(O)cc(O)c5C(=O)[C@@H]4O)ccc3O[C@@H]2CO)ccc1O
inactive: outcome [1] | max response [2] -17.6% | max response [3] -5.16% | max response [17] 47.9% | Potency [5] | Potency [6] | Potency [7] | Potency [8] | Potency [9] | Potency [10] | Potency [11] | Potency [12] | Potency [13] | Potency [14] | Potency [15]

N#CCC(=O)NN
inactive: Potency [16] | outcome [1] | max response [2] 3.14% | outcome [3] | max response [17] -1.35% | outcome [19] | Potency [5] | Potency [6] | Potency [7] | Potency [8] | Potency [9] | Potency [10] | Potency [11] | Potency [12] | Potency [13] | Potency [14] | Potency [15]

Cn1c(=O)c2[nH]c(Br)nc2n(C)c1=O
inactive: Potency [16] | outcome [1] | max response [2] -7.38% | max response [3] -0.598% | max response [4] -3.31% | Potency [5] | Potency [6] | Potency [7] | Potency [8] | Potency [9] | Potency [10] | Potency [11] | Potency [12] | Potency [13] | Potency [14] | Potency [15]

O=S(c1cc(Cl)cc(Cl)c1O)c1cc(Cl)cc(Cl)c1O
inactive: outcome [1] | max response [2] -2.46% | max response [3] -16.1% | max response [17] -2.92% | max response [4] 1.36% | Potency [5] | Potency [7] | Potency [8] | Potency [9] | Potency [11] | Potency [12] | Potency [13] | Potency [14] | Potency [15]

O=C(Nc1ccc([N+](=O)[O-])cc1)Nc1ccc([N+](=O)[O-])cc1
active: Potency [16] 2.39 µM | Potency [2] 8.41 µM
inactive: max response [1] -8.01% | outcome [3] | max response [17] -1.19% | outcome [19] | Potency [5] | Potency [6] | Potency [7] | Potency [8] | Potency [9] | Potency [10] | Potency [11] | Potency [12] | Potency [13] | Potency [14] | Potency [15]

CCCN(CCC)S(=O)(=O)c1ccc(C(=O)O)cc1
active: Potency [3] 18.8 µM
inactive: Potency [16] | max response [1] -3.77% | max response [2] 3.98% | max response [17] 20.4% | Potency [5] | Potency [7] | Potency [8] | Potency [9] | Potency [10] | Potency [11] | Potency [12] | Potency [13] | Potency [14] | Potency [15]

CCN(CC)CCOC(=O)C1(c2ccccc2)CCCC1
inactive: max response [1] -4.97% | outcome [2] | max response [17] 1.37% | max response [4] 2.7% | outcome [20] | Potency [5] | Potency [6] | Potency [7] | Potency [8] | Potency [9] | Potency [10] | Potency [11] | Potency [13] | Potency [14] | Potency [15]

CCCc1ncc(C[n+]2ccccc2C)c(N)n1
inactive: Potency [16] | outcome [1] | max response [2] -18.1% | max response [4] 2.55% | Potency [5] | Potency [6] | Potency [7] | Potency [8] | Potency [9] | Potency [10] | Potency [11] | Potency [12] | Potency [13] | Potency [14] | Potency [15]

CC[C@]12CCCN3CCc4c(n(c5ccccc45)C(=O)C1)[C@@H]32
active: Potency [2] 7.5 µM
inactive: max response [1] 2.69% | max response [3] -22.7% | Potency [11] | Potency [14]
